Assay outcomes: PubChem BioAssay, National Center for Advancing Translational Sciences (NCATS)
15-hLO-2 inh = qHTS Assay for Inhibitors of 15-hLO-2 (15-human lipoxygenase 2). purified 15hLO-2, xylenol orange hydroperoxide absorbance. Potency, µM (doses to about 57.1 µM), without a hit: top-dose activity change, negative = inhibition, hits mostly inhibitors. 0.56% of 110,000 active. AID 881, 2007; further: potency means the concentration at half of the fitted maximal effect; nearly all actives have a fitted effect of over 60% in size
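Screening format was qHTS against 50 nM purified 15hLO-2 in Hepes pH 7.5 with detergent. Activity follows hydroperoxide formation from 45 uM arachidonic acid, measured as 573:405 nm absorbance ratio of the ferric-xylenol orange complex.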
12-hLO inh = qHTS Assay for Inhibitors of 12-hLO (12-human lipoxygenase) | Polyunsaturated fatty acid lipoxygenase ALOX12 (Homo sapiens), P18054 | Potency, µM (highest dose often 57.1 µM), without a hit: top-dose activity change, negative = inhibition, hits mostly inhibitors | 0.12% of 150,000 active | purified 12-hLO, xylenol orange hydroperoxide absorbance; further: potency means the concentration at half of the fitted maximal effect; nearly all actives have a fitted effect of over 55% in size
Target sequence (P18054 whole entry, looked up): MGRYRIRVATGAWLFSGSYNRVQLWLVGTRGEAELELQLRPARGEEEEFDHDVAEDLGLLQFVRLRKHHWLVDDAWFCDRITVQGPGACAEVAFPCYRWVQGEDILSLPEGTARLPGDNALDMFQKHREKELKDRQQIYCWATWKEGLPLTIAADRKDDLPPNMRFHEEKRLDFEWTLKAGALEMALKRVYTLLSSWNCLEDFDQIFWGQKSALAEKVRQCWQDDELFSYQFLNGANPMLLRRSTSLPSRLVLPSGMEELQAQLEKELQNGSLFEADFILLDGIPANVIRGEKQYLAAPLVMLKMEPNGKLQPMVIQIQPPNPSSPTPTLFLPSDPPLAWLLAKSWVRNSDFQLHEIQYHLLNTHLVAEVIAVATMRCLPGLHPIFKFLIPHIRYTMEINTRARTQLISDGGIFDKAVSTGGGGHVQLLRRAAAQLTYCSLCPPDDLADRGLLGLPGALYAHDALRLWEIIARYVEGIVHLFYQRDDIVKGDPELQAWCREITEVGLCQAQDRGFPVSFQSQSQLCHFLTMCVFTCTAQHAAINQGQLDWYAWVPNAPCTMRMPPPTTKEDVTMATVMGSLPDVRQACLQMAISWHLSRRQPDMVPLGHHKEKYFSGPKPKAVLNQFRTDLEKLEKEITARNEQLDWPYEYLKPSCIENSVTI
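Purified human 12hLO (150 nM final) was preincubated with compounds for 15 min at room temperature in 25 mM Hepes pH 7.0, 0.01% Triton X-100, then reacted with 40 uM arachidonic acid for 30 min. Hydroperoxide was detected with ferrous iron/xylenol orange.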
PNC assembly inh = High Content Assay for Compounds that inhibit the Assembly of the Perinucleolar Compartment; PC3M PTB-GFP, PNC prevalence imaging, 16 h; stronger effect = lower value; activity change (PNC), negative = inhibition, % at 10 µM; 3.1% of 140,000 active;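 active means readout at or below -70, meaning at least 70% loss of cells showing the perinucleolar compartment, a nuclear body marking cancer cells; inconclusive means readout between -30 and a set limit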;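 further: plate controls were DMSO wells for no effect and camptothecin positive control wells for full effect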
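PC3M cells stably expressing PTB-GFP, 750–1000 cells/well, treated 16 h at 37 °C with compound (23 nl of library stock), in duplicate. After paraformaldehyde fixation and Hoechst stain, imaged at 20x; PNC prevalence scored by image analysis.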
Active calls of the source: *; [ ] = dose if it differs, or a comment. In the library only some 3.1% were active in any assay of this set; here they are far more common. Unless noted, the call rests on the fitted dose curve; in most records, active means well fitted curve in the direction sought with a large enough effect; inconclusive means small, poorly fitted or top-dose-only effect, or another doubt; inactive means no such curve, though single readings can be large; an effect the other way counts as inactive or inconclusive. Unless noted, on the % scale 0 is the no-effect control and ±100 the full control effect.

What do the screens show for `N#C/C(=C(/N)Sc1ccc(N)cc1)c1ccccc1C(F)(F)F`?
15-hLO-2 inh: 32%; 12-hLO inh: -1%

Results for CS(=O)(=O)N1CCN(C(=O)c2ccc(-c3ccccc3)cc2)CC1 ?
15-hLO-2 inh: -2%; 12-hLO inh: 1%; PNC assembly inh: -83*

How did Cc1cc(C)n2nc(-c3ccsc3-n3c(C)ccc3C)cc2n1 do in these assays?
15-hLO-2 inh: -12%; 12-hLO inh: 0%; PNC assembly inh: 12

What do the screens show for `COc1ccc(C(CC(=O)O)NC(=O)c2cccs2)cc1` (centres undefined)?
15-hLO-2 inh: -1%; 12-hLO inh: -3%; PNC assembly inh: -85*

Results for CNC(=O)c1sc(-c2ccc(Cl)cc2)nc1C ?
15-hLO-2 inh: -3%; 12-hLO inh: -3%; PNC assembly inh: -90*

Results for Cc1ccc(-c2cnn(-c3cccc([N+](=O)[O-])c3)c2N)cc1 ?
15-hLO-2 inh: -3%; 12-hLO inh: -4%; PNC assembly inh: -87*

Results for c1ccc(-n2nnnc2Oc2cccc3cccnc23)cc1 ?
15-hLO-2 inh: 5%; 12-hLO inh: 9%; PNC assembly inh: -8

Results for O=C(Cc1ccc(Cl)c(Cl)c1)OCCN1CCCC1 ?
15-hLO-2 inh: 19%; 12-hLO inh: -7%

Results for COc1ccc(-n2c(Cc3cccn3C)nnc2SCC(=O)Nc2nccs2)cc1 ?
12-hLO inh: -2%; PNC assembly inh: -114*

How did CNC(=O)COC(=O)[C@@H](Nc1ccc(S(=O)(=O)N2CCOCC2)cc1[N+](=O)[O-])C(C)C do in these assays?
12-hLO inh: -2%; PNC assembly inh: -113*

Results for Cc1ccccc1CN1C2=NCCN2C(=O)C2=C1CCN(Cc1ccccc1)C2 ?
15-hLO-2 inh: 2%[11.4 µM]; 12-hLO inh: 6%[11.4 µM]

How did O=C1[C@@H]2[C@@H]3C=C[C@H]([C@@H]2C(=O)N1CN1CCSCC1)[C@@H]1[C@@H]2C(=O)N(CN4CCSCC4)C(=O)[C@@H]2[C@H]31 do in these assays?
15-hLO-2 inh: -5%[11.4 µM]; 12-hLO inh: 7%[11.4 µM]

Results for COc1ccccc1/C=C/C=N/n1c(-c2ccc(C)cc2)n[nH]c1=S ?
12-hLO inh: 2%; PNC assembly inh: inconclusive

Results for Cn1c(SCc2ccccc2)nnc1C1CCCNC1 (centres undefined) ?
15-hLO-2 inh: 2%; 12-hLO inh: -2%; PNC assembly inh: -107*

How did O=C(Cn1cc(S(=O)(=O)Cc2ccccc2)c2ccccc21)Nc1ccccc1 do in these assays?
12-hLO inh: -4%; PNC assembly inh: -82*

What do the screens show for `Cc1cc(NCCN(C)C)n2nc(-c3cccs3)cc2n1`?
15-hLO-2 inh: 39%; 12-hLO inh: 2%; PNC assembly inh: -89*

What do the screens show for `NC(=O)[C@@H]1CCCNC1`?
15-hLO-2 inh: -6%[11.4 µM]; 12-hLO inh: 0%[11.4 µM]

How did O=C(N[C@@H](Cc1ccccc1)C(=O)O)c1ccccc1 do in these assays?
15-hLO-2 inh: -5%; 12-hLO inh: 3%

Results for COc1ccc(NC(=O)N2CC3(CCNCC3)C2)cc1 ?
15-hLO-2 inh: 1%; 12-hLO inh: -2%

How did O=C(CSc1oc(-c2ccc(F)cc2)nc1S(=O)(=O)c1ccc(F)cc1)NCC1CCCO1 (centres undefined) do in these assays?
12-hLO inh: 5%; PNC assembly inh: 246

Results for CCOC(=O)c1cnc(SCc2nc(N)nc(Nc3ccc(F)cc3)n2)nc1N ?
15-hLO-2 inh: -3%; 12-hLO inh: -3%; PNC assembly inh: inconclusive

What do the screens show for `Cc1nn(-c2ccccc2)c(Cl)c1C(=O)Nc1nnc(C2CCCCC2)s1`?
15-hLO-2 inh: 16%; 12-hLO inh: 5%; PNC assembly inh: inconclusive

How did OC1CC2CC[C@H](C1)N2CCCN1c2ccccc2Sc2ccc(Cl)cc21 (some centres undefined) do in these assays?
15-hLO-2 inh: 8%[11.4 µM]; 12-hLO inh: -3%[11.4 µM]

Results for C[C@@]12C=CC(=O)C=C1CC[C@@H]1C2=CC[C@]2(C)[C@@H]1CC[C@H]2C(=O)CN1CCN(c2cc(N3CCCC3)nc(N3CCCC3)n2)CC1 ?
15-hLO-2 inh: -9%; 12-hLO inh: -12%

Results for FC(F)(F)c1ccc(/C=N/N2CCN(Cc3ccccc3)CC2)cc1 ?
12-hLO inh: -2%; PNC assembly inh: inconclusive

What do the screens show for `COc1ccccc1NC(=S)N(Cc1ccco1)Cc1cc2cc(C)cc(C)c2[nH]c1=O`?
12-hLO inh: 1%; PNC assembly inh: 23

How did COc1cccc(Cn2c(=O)cnc3cnc(N4CCOCC4)nc32)c1 do in these assays?
15-hLO-2 inh: -7%; 12-hLO inh: -2%

How did C[N+]1=C(/C=C/Nc2ccccc2Cl)C(C)(C)c2ccccc21 do in these assays?
12-hLO inh: 0%; PNC assembly inh: inconclusive

What do the screens show for `CN(CCOc1ccc(-c2ccn(S(=O)(=O)c3cccc4ccccc34)n2)cc1)c1ccccn1`?
15-hLO-2 inh: 3%[11.4 µM]; 12-hLO inh: -2%; PNC assembly inh: -89*

How did CCC1=C(OC(=O)N(CC)CC)N2C(=O)OC(=NCC3CC3)[C@]2(C)[C@H]2C1=CC[C@H]1C(=O)N(c3ccccc3)C(=O)[C@H]12 do in these assays?
15-hLO-2 inh: -1%; 12-hLO inh: 0%

What do the screens show for `CN(C)CCOc1nc(-c2ccccc2)nc2c1oc1ccccc12`?
15-hLO-2 inh: 42%; 12-hLO inh: 3%; PNC assembly inh: inconclusive

Results for CCOC(=O)Cc1csc(NC(=O)NC2(C(F)(F)F)Oc3ccc(Cl)cc3O2)n1 (centres undefined) ?
15-hLO-2 inh: inconclusive; 12-hLO inh: -25%; PNC assembly inh: inconclusive

What do the screens show for `CS(=O)(=O)c1ccc([C@H](O)[C@H](CO)NC(=O)C(Cl)Cl)cc1`?
15-hLO-2 inh: 0%[25.6 µM]; 12-hLO inh: -1%[25.6 µM]

What do the screens show for `CCN1CCN(C(=O)c2sc3nc(C)nc(N4CCC(C)CC4)c3c2C)CC1`?
15-hLO-2 inh: 20%; 12-hLO inh: 2%; PNC assembly inh: -88*

What do the screens show for `CC1(C)CC(CC(=O)NC(=S)Nc2ccc([N+](=O)[O-])cc2)C(=O)O1` (centres undefined)?
15-hLO-2 inh: -3%; 12-hLO inh: -3%; PNC assembly inh: -1

What do the screens show for `Cc1cc(C)cc(N(CCC(=O)O)S(=O)(=O)c2ccc(Cl)cc2)c1`?
12-hLO inh: -3%; PNC assembly inh: inconclusive

Results for Cn1c(=O)oc2cc(S(=O)(=O)N3CCOCC3)ccc21 ?
15-hLO-2 inh: -5%; 12-hLO inh: 0%; PNC assembly inh: -15

Results for CCC(C)NC(=O)c1ccccc1NS(=O)(=O)c1ccc(OC)c(OC)c1 (centres undefined) ?
15-hLO-2 inh: 0%; 12-hLO inh: 0%; PNC assembly inh: 9

Results for COc1ccc(S(=O)(=O)N2c3ccc(Cl)cc3[C@](O)(c3ccccc3Cl)[C@@H]2C(=O)N2CCC[C@H]2C(N)=O)cc1OC ?
15-hLO-2 inh: 19%; 12-hLO inh: -3%

What do the screens show for `Cn1cc(SCC(=O)Nc2nc3ccccc3s2)c2ccccc21`?
15-hLO-2 inh: 1%; 12-hLO inh: 3%; PNC assembly inh: -89*

Results for Cc1nc(C)n(CC(O)COc2ccc(C(=O)c3ccccc3)cc2)n1 (centres undefined) ?
15-hLO-2 inh: 4%; 12-hLO inh: 4%; PNC assembly inh: -95*

Results for Cc1ccc(S(=O)(=O)Oc2ccc(/C=N/NC(=O)c3nn(C)cc3Cl)cc2)cc1 ?
12-hLO inh: 0%; PNC assembly inh: -100*

What do the screens show for `COc1ccc(-c2cc(C(=O)N3CCOCC3)c3cc(C)ccc3n2)cc1`?
15-hLO-2 inh: -3%[2.29 µM]; 12-hLO inh: -4%; PNC assembly inh: 36

Results for COc1ccc2c(c1OC)C(=O)N1N=C(c3ccc(Cl)cc3)CC21 (centres undefined) ?
12-hLO inh: 4%; PNC assembly inh: -93*
